Data reported in PubChem BioAssay.
Calls of active or inactive are those of the source.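 How the source made its calls, unless noted: active means z-score of at least 1.8 in each of two replicates, scored against plate mean and spread of sample wells; inactive means the rest.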

How the values were obtained:
[1] = MELAS cybrid and Rieske KO viability enhancers – cell-based, MELAS cybrids, Rieske KO mouse fibroblasts, CellTiter-Glo, primary screen (AID 1508586;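 active means mean z-score across replicates of 1.96 or higher in either the MELAS or the Rieske mutant cell line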;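 further: test concentration not given here; z relative to plate mean and SD of compound and empty wells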); details: low glucose
[2] = galactose survival enhancers in mitochondrial complex I cybrids – cell-based, galactose medium, ATP luminescence, primary screen (AID 1645843); details: complex I mutant cybrid cells, 72 h, stronger effect = higher value;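 further: positive z means more ATP and so rescue of galactose-driven cybrid death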
[3] = MELAS cybrid survival, CellTiter-Glo 48 h, stronger effect = higher value
[4] = Rieske KO mouse fibroblast survival, CellTiter-Glo 72 h

| Structure (SMILES) | z-score [1, 3] | z-score [1, 4] | z-score [2] |
| --- | --- | --- | --- |
| C[C@@H](NC(=O)N[C@H]1C[C@H]2C(=O)N[C@H](Cc3ccc(O)cc3)C(=O)N2C1)c1ccccc1 | -0.3 (inactive) | -0.613 | 0.6 (inactive) |
| Cn1nc(C(=O)NCc2cccnc2)c2c1CCN(Cc1ccc3c(c1)Cc1ccccc1-3)C2 | -0.134 (inactive) | -0.0827 | 0.125 (inactive) |
| CN(C)CCCNC(=O)[C@@H]1C[C@H](CN2CCOCC2)CN(CCc2ccccc2)C1 | -0.339 (inactive) | -0.139 | -0.365 (inactive) |
| Cc1nc(CN(C)C2CCc3c(c(C(=O)N(C)C)nn3CC3CCCCC3)C2)cs1 (centres undefined) | -0.264 (inactive) | -0.141 | 0.725 (inactive) |
| CN(Cc1ccco1)C(=O)c1nn(C)c2c1CC(N1CCOc3ccc(Cl)cc3C1)CC2 (centres undefined) | -0.11 (inactive) | 0.109 | -0.61 (inactive) |
| CN(Cc1nc(-c2ccccc2)cs1)C1CCc2c(c(C(=O)N3CCSCC3)nn2C)C1 (centres undefined) | 0.0592 (inactive) | 0.0851 | 0.7 (inactive) |
| C[C@H]1NC(=O)[C@@H]2C[C@H](NC(=O)c3cnn(-c4ccccc4)c3C(F)(F)F)CN2C1=O | 0.896 (inactive) | -0.434 | -1.26 (inactive) |
| O=C1N[C@@H](Cc2c[nH]c3ccccc23)C(=O)N2C[C@@H](NCc3ccccc3Cl)C[C@@H]12 | -0.311 (inactive) | 0.134 | -0.945 (inactive) |
| CC(C)CCNc1cc(C(=O)NCCn2ccnc2)cc(S(=O)(=O)Nc2ccccc2)c1 | -0.318 (inactive) | -0.223 | -0.47 (inactive) |
| CN(Cc1cscn1)C(=O)c1nn(CC2CC2)c2c1CN(C(=O)Cn1cnc3ccccc31)CC2 | 0.533 (inactive) | -0.0924 | -0.19 (inactive) |
| CCN1C(=O)N(CC(N)=O)C(=O)C12CCN(CC(C)Cc1ccc3c(c1)OCO3)CC2 (centres undefined) | 0.0615 (inactive) | -0.343 | 1.17 (inactive) |
| Cc1csc(-c2cc(C(=O)N3CCC(N(C)C)C3)cc(S(=O)(=O)N3CCOCC3)c2)c1 (centres undefined) | -0.101 (inactive) | 0.349 | 0.805 (inactive) |
| COc1cccc(C(=O)N2CCN3C(=O)[C@H](C(C)C)NC(=O)[C@H]3C2)c1 | -0.0303 (inactive) | -0.513 | 0.605 (inactive) |
| CCN1C(=O)N(Cc2cccc(OC)c2)C(=O)C12CCN(CC1CC=CCC1)CC2 (centres undefined) | -0.681 (inactive) | -0.854 | -0.435 (inactive) |
| O=C(NCCN1CCOCC1)c1cc(-c2ccccc2)cc(S(=O)(=O)N2CCSCC2)c1 | -0.0926 (inactive) | -0.421 | 1.53 (inactive) |
| NCCCC[C@@H]1NC(=O)[C@@H]2C[C@H](NCc3nc(-c4ccccc4)cs3)CN2C1=O | -0.0314 (inactive) | 0.0831 | -0.77 (inactive) |
| C[C@@H](O)[C@@H]1NC(=O)[C@@H]2C[C@H](NCc3cc4ccccc4s3)CN2C1=O | -0.64 (inactive) | -0.73 | -0.615 (inactive) |
| COC(=O)CCN1CC(OCc2ccncc2)CN(C(=O)c2csc(SC)n2)CC1=O (centres undefined) | -0.62 (inactive) | -0.661 | 0.42 (inactive) |
| Cn1c2c(cc(Cc3ccccc3F)c1=O)CN(C(=O)c1ccc(C#CC(C)(C)O)o1)CC2 | -0.447 (inactive) | 0.668 | -0.48 (inactive) |
| COc1cccc(C(=O)N2CCN3C(=O)[C@@H]4C[C@@H](O)CN4C(=O)[C@H]3C2)c1 | -0.0988 (inactive) | 0.379 | 0.555 (inactive) |
| COc1cccc2ccc(CN3CCC4(CC3)C(=O)N(CCc3ccccc3)C(=O)N4C)nc12 | -0.413 (inactive) | 1.51 | 0.055 (inactive) |
| O=C1N[C@H](Cc2ccc(O)cc2)C(=O)N2CCN(C(=O)c3cccc4ccccc34)C[C@H]12 | 0.285 (inactive) | -0.378 | -0.195 (inactive) |
| COC(=O)c1c(NC(=O)Cc2ccccc2)c2cc(NCc3nccs3)cnc2n1CC(C)C | -0.876 (inactive) | 1.74 | -1.62 (inactive) |
| CCN1C(=O)N(C)C(=O)C12CCN(Cc1cc3oc(C)c(-c4ccccc4)c3cc1OC)CC2 | -0.0202 (inactive) | -0.474 | 1.74 (inactive) |
| CCC(C)C(=O)Nc1c(C(=O)OC)n(CC2CCCO2)c2ncc(NC3CCSC3)cc12 (centres undefined) | -0.0694 (inactive) | 1.01 | -0.775 (inactive) |
| O=C(NCc1cccc(F)c1)N[C@H]1C[C@H]2C(=O)N[C@@H](COCc3ccccc3)C(=O)N2C1 | 0.777 (inactive) | -0.345 | -0.285 (inactive) |
| COC(=O)c1c(NC(C)=O)c2cc(NCc3sccc3C)cnc2n1CC1CCCO1 (centres undefined) | 0.213 (inactive) | 0.989 | -0.82 (inactive) |
| COCCn1c(C(=O)OC)c(NC(=O)Cc2ccccc2)c2cc(NC(C)CCO)cnc21 (centres undefined) | -0.113 (inactive) | 0.262 | -0.97 (inactive) |
